About 1,600 (39%) of roughly 4,100 compounds were called active. Roughly 25% stayed inconclusive and do not appear here. Calls come from the whole dose curve; as a rule, active = well fitted inhibition curve with a large enough effect; inconclusive = small, poorly fitted or top-dose-only effect; inactive = no such curve, though single readings can be large or run the other way. Some of the results follow. A call without a number means that no potency is given here.
Experiment: qHTS Validation assay for Inhibitors of Plasmodium falciparum Dd2 growth in vitro; note: nearly all actives have a fitted effect of over 70% in size
Settings: P. falciparum Dd2 in RBCs, SYBR Green growth, 72 h; series mostly up to 28.7 µM
Description: Malaria, a parasitic disease spread to humans through the bite of a Plasmodium infected Anopheles mosquito, continues to be a global health burden affecting millions of people, with an estimated 228 million cases and 405,000 deaths in 2018. Concerns about safety and limitations of current antimalarial treatments strongly emphasize the need to develop new therapeutic options. The scarce number of chemotypes and validated drug targets with efficacy against the liver stage, have hindered development of new antimalarials. To address this, a chemoprophylactic drug discovery effort was conducted through a combined phenotypic high-throughput asexual blood stage and liver stage screen, providing a robust foundation to identify liver-stage active lead chemotypes. Compounds were initially screened against Plasmodium falciparum Dd2 strain parasites using a in vitro SYBRGreen-1 based 72 hr proliferation assay to identify novel chemotypes to advance to liver stage assays. NIH/NCATS Early Translation Branch Assay Submitter (PI): Anton Simeonov Ph.D.
[…] Assay Protocol: PROTOCOL TABLE (as described by Inglese et al., 2007) SEQUENCE No. (e.g., 1, 2, 3, etc.); PARAMETER (e.g., Cells, Incubation, Reagent, etc.); VALUE; DESCRIPTION SEQUENCE, Parameter, Description 1; Reagent; 3 uL complete malaria growth medium, 1536 TC treated Black clear bottom plate 2; Controls; 23 nL positive control artesunate (300 nM final) to column 1; Neutral control DMSO to columns 2-4 3; Compound; 23 nL of compounds in dose response concentration (29 uM to 0.5 nM final) 4; Reagent; 5 uL malaria infected red blood cells (2.5% hematocrit final, 0.3% parasitemia 5; Time; 72 hours at 37C (5% O2, 5% CO2, 90% N2; 95% Rh) 6; Reagent; 2 uL lysis buffer/SYBRGreen-1, 25 sec shake immediately following dispense 7; Time; ~16 hours at 37C (5% O2, 5% CO2, 90% N2; 95% Rh) 8; Detector; EnVision (PerkinElmer) bottom read at 485/14nm excitation and 535/25 nm emission NOTES (numbers refer to sequence above): 1; Complete Malaria Growth Media: 1X RPMI-1640 w/L-glutamine, 5.5g/L Albumax II, 367 uM Hypoxanthine, 25 mM HEPES, 0.25% Sodium Bicarbonate, 35 uM Gentamicin sulfate 2; Controls were added using the Kalypsis Pintool (Wako USA) equipped with 1536 pinhead 3; Compounds were added in a 7-point, titration with a high final concentration of 29 uM by Pintool from seven inter-plate titrations of library plates and two DMSO control plates at the beginning and end (see Yasgar et al., 2008). 4; Red blood cells infected with Plasmodium falciparum Dd2 parasites were used. 6; Lysis buffer: 20 mM Tris-HCl, 10 mM EDTA, 0.16% Saponin, 1.6% Triton-X, 10X SYBR Green. REFERENCE: Inglese J, Shamu CE, Guy RK. 2007. Reporting data from high-throughput screening of small-molecule libraries. Nat Chem Biol. doi:10.1038/nchembio0807-438 Yasgar A, Shinn P, Jadhav A, Auld D, Michael S, Zheng W, Austin CP, Inglese J, Simeonov A. 2008. Compound Management for Quantitative High-Throughput Screening. J Lab Autom 13:79-89. doi:10.1016/j.jala.2007.12.004
Potency is the fitted concentration of half-maximal effect.

Structure (SMILES) | Potency
CCOC(=O)c1cc(Sc2ccccc2N)cc(C(=O)OCC)n1 | inactive
Cc1ccc(S(=O)(=O)N2CCC(C(=O)NC3CC3)CC2)cc1 | inactive
O=C(Nc1ccc([N+](=O)[O-])cc1)Nc1ccc(OC(F)F)c(Cl)c1 | 2.66 µM (active)
CCC(C)NC(=O)C1CCC(CNS(=O)(=O)c2cccc3nsnc23)CC1 (stereo unspecified) | inactive
COc1ccccc1CNC(=O)c1cc2c(s1)CCN(C(=O)c1ccc(C)cc1)C2 | inactive
COc1cccc(CN(C)C(=O)CCc2nnc(-c3ccsc3)o2)c1 | inactive
COc1cccc(CNC(=O)[C@@H]2C[C@@H](O)CN2C2CCN(C(=O)c3ccc(OC)c(F)c3)CC2)c1 | inactive
COc1ccccc1N1CCN(C(=O)c2ccc3c(c2)N(Cc2cc(C)ccc2C)C(=O)c2ccccc2S3(=O)=O)CC1 | 9.44 µM (active)
CCOC(=O)c1c(S(=O)(=O)N2CCCC(C(=O)N3CCN(c4cc(C)ccc4C)CC3)C2)c(C)n(C)c1C (stereo unspecified) | 1.5 µM (active)
CCn1cc(C(=O)N2CCN(c3ccccc3)CC2)c(=O)c2cc(S(=O)(=O)N(C)C3CCCCC3)ccc21 | inactive
O=C(Nc1ccc([C@@H](O)[C@H]2COCC(=O)N2Cc2ccc(F)cc2)cc1)c1ccc2c(c1)OCO2 | inactive
COc1cccc(CC(=O)N2CCCC(CN3CCCC3)CC2)c1 (stereo unspecified) | 15 µM (active)
CC(C(=O)NC1CCCC1)N1CCN(S(=O)(=O)c2ccc(C(C)(C)C)cc2)CC1 (stereo unspecified) | 8.41 µM (active)
CN1CCN(C(=O)c2ccc3c(c2)N(Cc2ccc(C(F)(F)F)cc2)C(=O)c2ccccc2S3)CC1 | 0.531 µM (active)
Oc1ccccc1-c1cc(-c2cccnc2)c2cncn2c1 | 1.72 µM (active)
COc1cc(O)c(C(CCN2CCCC(C)C2)c2ccc(N(C)C)cc2)c(OC)c1 (stereo unspecified) | 1.68 µM (active)
Cc1ccc(OCC(=O)N2CCC(c3noc(-c4ccccn4)n3)C2)cc1 (stereo unspecified) | inactive
O=C(NCCC1=CCCCC1)C1CCN(C(=O)c2ncn3c2COC(c2ccccc2)C3)CC1 (stereo unspecified) | inactive
COc1ccc(Cn2c(C3CCN(C(=O)Cc4ccc(F)cc4)CC3)n[nH]c2=O)cc1 | inactive
CN(C)c1nc2c(c(=O)[nH]1)CCN(Cc1ccccc1Br)CC2 | 9.44 µM (active)
O=C1[C@H]2CN(Cc3cc(F)ccc3F)C[C@H]2C(=O)N1Cc1ccc2c(c1)OCO2 | inactive
COC(=O)c1cnn(-c2ccc(C(=O)Nc3cccc(C(C)=O)c3)cc2)c1N | inactive
CCOC(=O)c1nnn(-c2nonc2-n2cccc2)c1CN1CCC(C(=O)OCC)CC1 | 4.73 µM (active)

Structure (SMILES) | Potency
COc1cccc(-c2cc3c(=O)n(CCNC(=O)c4cccc5[nH]ccc45)ccn3n2)c1 | inactive
CC(C)c1noc(-c2cccn3c(CNC(=O)c4nccc5ccccc45)nnc23)n1 | inactive
CCCC(=O)Nc1sc2c(c1C(=O)Nc1ccccn1)CCCC2 | inactive
O=C(c1ccncc1)N1CCC(Cc2nc(-c3ccccc3)n[nH]2)CC1 | inactive
C#CCN1c2ccccc2Sc2cccnc21 | 6.68 µM (active)
Cc1nn2c3c(cnc2c1-c1ccccc1)C(=O)CC(c1ccco1)C3 (stereo unspecified) | 9.44 µM (active)
COc1ccc(-c2cc(N3CCN(C(=O)c4c[nH]c5ccccc45)CC3)n[nH]2)cc1 | 15 µM (active)
COc1ccc(C(=O)N2CCc3nn(Cc4ccccc4)c(=O)n3CC2)cc1F | inactive
CC1CCN(C(=O)c2cc3c(s2)CCC(C(=O)NCCCN2CCOCC2)C3)CC1 (stereo unspecified) | inactive
NCC(=O)N1CCC(n2nccc2NC(=O)c2ccc3c(c2)OCO3)CC1 | inactive
COc1ccc(C)cc1NCc1cc(=O)oc2cc(-c3ccccc3)c(O)cc12 | 5.31 µM (active)
Cc1cccc(-c2cc(C3CCN(C(=O)Nc4ccccc4Cl)CC3)[nH]n2)c1 | inactive
Cc1nn(-c2ccccc2)nc1C(=O)Oc1cc(C(F)(F)F)nn1-c1ccccc1 | inactive
CNC(=O)CCn1ncc2cc(OCc3ccccc3-c3ccccc3OC)ccc21 | 15.3 µM (active)
O=C1CC2(CCN([S+](=O)([O-])c3cccc(C(F)(F)F)c3)CC2)Oc2ccccc2N1c1ccccc1 | 6.68 µM (active)
CCn1nccc1C(=O)N1CCCC(n2cc(-c3nc(-c4ccccc4)no3)nn2)C1 (stereo unspecified) | inactive
COC(=O)C1=C(C)N(c2ccc(OC)cc2)C(C)=C(C(=O)OC)C1c1ccccc1 | 9.44 µM (active)
CCn1nc(C)c(-c2cc(C(=O)N3CCc4nc5cc(-c6ccccc6)[nH]n5c(=O)c4C3)no2)c1C | inactive
COc1ccc(C(CCN2CCCCC2)c2c(O)cc(OC)cc2OC)cc1 (stereo unspecified) | 1.33 µM (active)
O=C1CC2(CCN(CC3CCCCC3)CC2)Oc2cc(Cl)ccc21 | 1.5 µM (active)
CCc1cc(=O)oc2cc(C)cc(OCC(=O)C(C)(C)C)c12 | 11.9 µM (active)
CCOC(=O)Cn1c(=NC(=O)C2CC2)sc2c(C)cc(C)cc21 | inactive
COc1cc(-c2nc(-c3ccccc3)c(-c3ccc(Br)cc3)[nH]2)cc(OC)c1O | 2.11 µM (active)

Structure (SMILES) | Potency
CC(C)c1ccccc1NC(=O)CSc1nnc(COc2ccccc2Cl)o1 | inactive
CCc1cc(C(=O)c2ccccc2)c(N)s1 | inactive
CN(CC1(C)CCOCC1)C(=O)c1ccco1 | inactive
O=C(Cn1cc(-c2nnnn2-c2ccc(Cl)cc2)c(=O)c2ccccc21)c1ccccc1 | inactive
N#Cc1c2c(c(NCc3ccco3)n3c1nc1ccccc13)CCC2 | 2.37 µM (active)
CCCn1c(=N)c(C(=O)NC2CCCC2)cc2c(=O)n3cccc(C)c3nc21 | 5.96 µM (active)
COc1ccc(NC(=O)c2ccc(-c3nnc4ccc(NC(=O)C5CC5)cn34)cc2)cc1 | 2.66 µM (active)
O=C(Nc1ccccc1F)N1CCCCCC1c1nc(-c2cccnc2)no1 (stereo unspecified) | inactive
O=C([C@@H]1C[C@H](Oc2ccccc2)CN1C(=O)c1cc2ccccc2[nH]1)N1CCCC1 | inactive
Cc1noc([C@@H]2CN(C(=O)c3cccc(C(F)(F)F)c3)C[C@H]2C(N)=O)n1 | inactive
CCOc1ccc(/C=C/C(=O)Nc2ccc3nc(N(CC)CC)cc(C)c3c2)cc1OC | 1.88 µM (active)
COc1ccc(S(=O)(=O)N2CCCCCC2)cc1NC(=O)c1c2c(nc3ccccc13)CCN(Cc1ccccc1)C2 | 4.73 µM (active)
COc1ccc(-c2nc3scc(CCNC(=O)c4cccc(Br)c4)n3n2)cc1 | inactive
CCOCCCNc1nc2cc(OC)c(OC)cc2c2nc(-c3ccccc3)nn12 | 0.211 µM (active)
Fc1ccc(N2CCCN(CC3[C@H]4CNC[C@@H]34)CC2)cc1 (stereo partly specified) | 8.41 µM (active)
COc1ccccc1CNCC(O)(c1ccc(Cl)cc1)c1ccc(Cl)cc1 | 1.5 µM (active)
COc1ccc(-c2cc3c(=O)n(CCNC(=O)c4c(F)cccc4Cl)ccn3n2)cc1 | inactive
CCCC1c2nccn2CCCN1C(=O)c1cnco1 (stereo unspecified) | inactive
CC1(CNc2ccccc2)COc2ccc(C(=O)NCc3cccs3)cc2N1 (stereo unspecified) | inactive
CSCc1noc(Cc2c(C)nn(-c3ccccc3)c2C)n1 | inactive
COC(=O)c1cccc(NC(=S)N[C@H]2CO[C@H]3[C@@H]2OC[C@H]3OC(=O)Nc2ccccc2)c1 | inactive
COc1ccc2nc3cc(Cl)ccc3c(Nc3cc(C(C)C)c(O)cc3C)c2c1 | 0.266 µM (active)
CCCc1noc(-c2cn(C3CCN(C(=O)Cc4cccc(F)c4)CC3)nn2)n1 | inactive

Structure (SMILES) | Potency
CCc1noc(-c2cccn3c(CNC(=O)c4cccc(F)c4)nnc23)n1 | inactive
COc1ccc(OC)c(NC(=O)c2cc(-c3cc(Cl)ccc3O)n[nH]2)c1 | 4.73 µM (active)
Cc1cccc(OCC(=O)NC2CCN(C(=O)c3cc4c(=O)[nH]c(C)cn4n3)CC2)c1 | inactive
COc1cccc(CN2CCCC(N3CCN(c4cccc(C(F)(F)F)c4)CC3)C2)c1O (stereo unspecified) | 0.842 µM (active)
COC(=O)CSc1nc2c(c(-c3ccco3)c1C#N)CCCC2 | inactive
Cc1cn2nc(-c3nc(C4CCCN(C(=O)c5ccc(C)c(F)c5)C4)no3)cc2c(=O)[nH]1 (stereo unspecified) | inactive
O=C(c1cccs1)N1CCCCCC1CN1CCCC1 (stereo unspecified) | 10.6 µM (active)
COc1ccc(CN2CC[C@H](c3nnc(-c4ccccc4F)o3)C2)cc1 | inactive
O=C(Nc1ccncc1)Nc1ccc(Cl)cc1 | 10.6 µM (active)
CC1CCCN(Cc2c(O)ccc3c(=O)c(Oc4ccccc4Cl)c(C(F)(F)F)oc23)C1 (stereo unspecified) | 2.11 µM (active)
CCOc1ccccc1C(=O)N1CCN(c2cc(-c3ccc(OC)cc3)[nH]n2)CC1 | inactive
Cc1ccc(CNC(=O)N2CCCCCNC(=O)CC2c2ccccc2)cc1 (stereo unspecified) | inactive
COc1ccc(C2Cn3nnc(C(=O)NCc4ccc(F)cc4Cl)c3CO2)cc1 (stereo unspecified) | inactive
COc1ccc(O)c(C(=O)c2cnc3c(c2)c(-c2ccc(F)cc2)c(C#N)c(=O)n3C)c1 | 5.96 µM (active)
CCC(=O)N1CCc2cc(S(=O)(=O)CCC(=O)NCc3ccc(OC)cc3)ccc21 | inactive
COc1ccccc1C(=O)N1CC(CNC(=O)C2CC2)C2(C1)CN(c1ccccc1)C2 (stereo unspecified) | inactive
O=C(c1ccc(-c2ncc3cnc(-c4ccccc4)cn23)cc1)N1CCc2cccnc21 | 17.2 µM (active)
O=S(=O)(c1ccc(F)cc1)N1CCN(C(=S)NC2CC2)CC1 | 3.35 µM (active)
COc1cc2nc(SCc3ccc(F)cc3)n3nc(CCn4c(C)nc5ccccc54)nc3c2cc1OC | 2.99 µM (active)
CCNc1nc(OC)nc(Oc2ccc(=O)n(-c3ccccc3)n2)n1 | 5.96 µM (active)
CCOC(=O)Cn1c(=O)c2c(nc(N3CCCCC3)n2C)n(C)c1=O | inactive
CNCC(=O)N1C[C@@H](C(=O)O)[C@H](c2ccccc2)C1 | inactive
